Laboratory results as given in PubChem BioAssay (EPA / NIEHS).
Inconclusive results are not listed. The source made the active and inactive calls. Rule for the calls: active = hit-call score of the fitted dose curve at least 0.9, where 1 is the maximum; inconclusive = response in the unintended direction; inactive = score below 0.9.

Tested on: not listed separately
Test: NVS_IC_rCaBTZCHL: NovaScreen (NVS) Ion Channel Assay for Calcium Channel, Type L, Benzothiazepine Site (CaBTZCHL) (AID 2283337)
Outline: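 Benzothiazepine-site binding was assessed in a tissue-derived, cell-free rat cortical membrane system. After 1.5 h exposure, radioactivity retained on filters was quantified by scintillation; positive and negative controls accompanied every plate.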

Structure (SMILES) | outcome
CCCCCCCCC(CO)CCCCCC (configuration not stated) | inactive
Nc1ccnc(=O)[nH]1 | inactive
CCCCCCOC(=O)CCCCC(=O)OCCCCCC | inactive

Molecular target: bovine Estrogen Receptor (ER), ESR1 (gene 407238) (UniProt P49884)
Test: NVS_NR_bER: NovaScreen (NVS) Nuclear Receptor Binding Assay for bovine Estrogen Receptor (ER) (AID 2283345);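 note: actives lower the bound radioligand count which means they displace the ER ligand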
Outline: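 Bovine uterine membranes; tritiated or iodinated radioligand; competitive displacement; 18 h; scintillation read; DMSO negative control; 25 uM duplicates, then concentration series for actives.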

bovine Estrogen Receptor (ER), ESR1 (gene 407238), sequence (P49884 whole entry, looked up): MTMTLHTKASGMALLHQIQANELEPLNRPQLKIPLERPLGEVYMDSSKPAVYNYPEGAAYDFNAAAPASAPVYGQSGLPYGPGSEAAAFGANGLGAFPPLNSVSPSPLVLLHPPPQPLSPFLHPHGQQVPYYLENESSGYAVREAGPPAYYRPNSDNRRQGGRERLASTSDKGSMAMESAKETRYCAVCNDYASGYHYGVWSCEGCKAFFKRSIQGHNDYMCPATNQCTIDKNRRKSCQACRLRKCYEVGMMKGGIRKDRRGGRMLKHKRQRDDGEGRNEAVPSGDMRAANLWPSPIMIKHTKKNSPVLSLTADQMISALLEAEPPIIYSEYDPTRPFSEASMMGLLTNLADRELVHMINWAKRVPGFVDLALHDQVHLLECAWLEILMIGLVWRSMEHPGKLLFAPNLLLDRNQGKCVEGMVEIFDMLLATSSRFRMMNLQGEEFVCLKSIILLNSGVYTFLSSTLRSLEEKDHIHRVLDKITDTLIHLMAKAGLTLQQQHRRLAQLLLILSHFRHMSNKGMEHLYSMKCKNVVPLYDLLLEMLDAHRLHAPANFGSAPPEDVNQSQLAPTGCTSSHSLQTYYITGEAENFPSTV

Structure (SMILES) | outcome | AC50
O=c1c(O)c(-c2ccc(O)cc2O)oc2cc(O)cc(O)c12 | inactive | 
C=CC(=O)OCCCCCCOC(=O)C=C | inactive | 
C=CC(=O)OCC(C)OCC(C)OCC(C)OC(=O)C=C (configuration not stated) | inactive | 
CC(C)=CCCC(C)=CC#N | inactive | 
C[Si](C)(C)N[Si](C)(C)C | inactive | 
O=C(Nc1ccccc1)c1cc(Cl)ccc1O | inactive | 
CC(C)c1ccc(O)c(C(C)C)c1 | inactive | 
C=CCCCCCCCCC=O | inactive | 
c1ccc(Nc2cccc3ccccc23)cc1 | inactive | 
O=S(=O)(O)c1ccc(Nc2nc(Nc3ccc(C=Cc4ccc(Nc5nc(Nc6ccc(S(=O)(=O)O)cc6)nc(N(CCO)CCO)n5)cc4S(=O)(=O)O)c(S(=O)(=O)O)c3)nc(N(CCO)CCO)n2)cc1 | inactive | 
CCCCCCCCCCCCCCCCCCOS(=O)(=O)O | inactive | 
CCCCCCCOC(=O)c1ccc(O)cc1 |  | 13.2 µM (active)
O=C(O)C1CCC(C(=O)O)CC1 (configuration not stated) | inactive | 
COc1ccc(-c2coc3cc(O)cc(O)c3c2=O)cc1 |  | 14.6 µM (active)
CC(C)(c1ccccc1)c1ccc(Nc2ccc(C(C)(C)c3ccccc3)cc2)cc1 | inactive | 
Nc1ccc(O)c([N+](=O)[O-])c1 | inactive | 
CC(=O)OCc1ccccc1 | inactive | 
Oc1ccc(/C=C/c2cc(O)cc(O)c2)cc1 |  | 25 µM (active)
C=C(C)C(=O)OCC(O)COc1ccc(C(C)(C)c2ccc(OCC(O)COC(=O)C(=C)C)cc2)cc1 (configuration not stated) | inactive | 
C=C[Si](OCCOC)(OCCOC)OCCOC | inactive | 
CCCCCCCCCCCCc1ccc(O)cc1 |  | 10.7 µM (active)
CC(C)(C)C1CCC(=O)CC1 |  | 25 µM (active)
CCOC(=O)/C=C\C(=O)OCC | inactive | 
N#Cc1ccc(C2CCCc3cncn32)cc1 (configuration not stated) | inactive | 

Molecular target: chimpanzee Androgen Receptor (AR), AR (gene 747460) (UniProt O97775)
Test: NVS_NR_cAR: NovaScreen (NVS) Nuclear Receptor Binding Assay for chimpanzee Androgen Receptor (AR) (AID 2283346);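 note: radioligand displacement from AR measured by scintillation counting in a cell-free assay; a loss of bound radioligand signal versus DMSO counts as binding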
Outline: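 Cell-free competition binding with insect-cell (Sf9/Sf21) extracted chimpanzee AR; scintillation signal from lysate at 72 h. Screened in duplicate at 25 uM, then concentration-response for actives; fitting relative to DMSO.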

chimpanzee Androgen Receptor (AR), AR (gene 747460), sequence (O97775 whole entry, looked up): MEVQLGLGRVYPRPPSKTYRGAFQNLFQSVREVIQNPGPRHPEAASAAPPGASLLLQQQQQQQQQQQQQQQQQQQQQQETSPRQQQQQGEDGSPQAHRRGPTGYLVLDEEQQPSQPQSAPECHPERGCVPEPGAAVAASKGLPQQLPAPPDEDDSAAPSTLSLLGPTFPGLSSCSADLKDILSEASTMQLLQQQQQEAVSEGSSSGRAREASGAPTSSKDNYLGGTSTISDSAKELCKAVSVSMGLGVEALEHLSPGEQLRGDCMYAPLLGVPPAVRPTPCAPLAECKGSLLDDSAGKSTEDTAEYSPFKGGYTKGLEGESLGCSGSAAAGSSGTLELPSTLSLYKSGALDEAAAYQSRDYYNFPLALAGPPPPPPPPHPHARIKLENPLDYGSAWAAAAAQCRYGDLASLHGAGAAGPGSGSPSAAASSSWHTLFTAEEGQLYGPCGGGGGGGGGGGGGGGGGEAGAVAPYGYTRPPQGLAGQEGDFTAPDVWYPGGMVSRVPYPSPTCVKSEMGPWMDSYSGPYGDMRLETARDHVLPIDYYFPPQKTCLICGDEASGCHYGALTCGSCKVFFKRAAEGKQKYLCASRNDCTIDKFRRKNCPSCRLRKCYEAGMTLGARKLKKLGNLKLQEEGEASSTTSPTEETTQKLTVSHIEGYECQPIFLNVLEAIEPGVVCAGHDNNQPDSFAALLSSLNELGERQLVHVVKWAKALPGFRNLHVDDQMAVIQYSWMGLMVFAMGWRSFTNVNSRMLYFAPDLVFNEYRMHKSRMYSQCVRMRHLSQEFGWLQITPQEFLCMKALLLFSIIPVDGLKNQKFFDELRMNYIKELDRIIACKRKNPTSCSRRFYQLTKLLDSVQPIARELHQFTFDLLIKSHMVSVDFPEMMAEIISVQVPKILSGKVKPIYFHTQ

Structure (SMILES) | AC50 | outcome
O=c1c(O)c(-c2ccc(O)cc2O)oc2cc(O)cc(O)c12 | 9.55 µM (active) | 
C=CC(=O)OCC(C)OCC(C)OCC(C)OC(=O)C=C (configuration not stated) | 6.29 µM (active) | 
CC(C)c1cc(C(C)C)cc(C(C)C)c1 |  | inactive
CCCCCC[C@@H](O)C/C=C\CCCCCCCC(=O)OCC(O)CO (some centres not stated) |  | inactive
CN(C)c1ccc2nc3ccc(=[N+](C)C)cc-3sc2c1 | 11.2 µM (active) | 
N#Cc1ccc(C(c2ccc(C#N)cc2)n2cncn2)cc1 | 7.43 µM (active) | 
Oc1ccccc1Cc1ccccc1O | 25 µM (active) | 
C=C[Si](OCCOC)(OCCOC)OCCOC |  | inactive
CCOC(=O)/C=C\C(=O)OCC | 5 µM (active) | 
CC1(C)CC(O)CC(C)(C)N1[O] |  | inactive
